{"source": "PubChem BioAssay AID651958", "about": "(The Scripps Research Institute Molecular Screening Center, 2012)", "note": "The campaign covered roughly 370,000 compounds. About 2,000 (0.54%) were called active. Cut-off read from the data, not from the text of the source: active = inhibition above about 30%; inactive = the rest. Many of the other results were omitted from the sample, so actives are more common in it than they were."}
{"tested_on": "Crimean-Congo hemorrhagic fever virus L polyprotein viral ovarian tumor (vOTU) protease domain", "assay": "CCHFV vOTU protease inhibitors, primary screen, biochemical, Pep-AMC substrate, fluorescence (AID 651958); note: 0% = vehicle wells with enzyme and 100% = no enzyme wells", "details": "at 11.5 µM, hits give high values"}
{"smiles": "CC(C)c1ccc(OCC(=O)N2CCCN(C)CC2)cc1", "inhibition": "7.24% (inactive)"}
{"smiles": "O=C1Nc2ccccc2-n2nnnc2C1N1CCN(c2cccc(C(F)(F)F)n2)CC1", "note": "(stereo unspecified)", "inhibition": "32.5% (active)"}
{"smiles": "CCCCn1ccnc1C(=O)c1cccc(S(=O)(=O)N2c3ccccc3CC2C)c1", "note": "(stereo unspecified)", "inhibition": "26.1% (inactive)"}
{"smiles": "CC1CCCCC12NC(=O)N(CC(=O)OCC(=O)NCc1ccc(F)cc1)C2=O", "note": "(stereo unspecified)", "inhibition": "34.9% (active)"}
{"smiles": "Cc1ccc(C2(C(F)(F)F)N=C3Sc4cc(C)cc(C)c4N3C(=O)N2)cc1", "note": "(stereo unspecified)", "inhibition": "-15.2% (inactive)"}
{"smiles": "CCN(C[C@H]1N[C@@](CC)(C(=O)OC)[C@H]2C(=O)N(Cc3ccccc3)C(=O)[C@@H]12)S(=O)(=O)c1ccccc1", "inhibition": "6.5% (inactive)"}
{"smiles": "CCc1ccc(C2C(C#N)=C(N)N(N(C)C)C3=C2C(=O)CCC3)s1", "note": "(stereo unspecified)", "inhibition": "1.4% (inactive)"}
{"smiles": "Nc1ccc(N=Nc2ccccc2Cl)c(N)n1", "inhibition": "30% (active)"}
{"smiles": "Cc1cc(Cl)c(S(=O)(=O)NCc2cccnc2)cc1OCC(N)=O", "inhibition": "-2.02% (inactive)"}
{"smiles": "COc1c(F)c(F)c(-c2csc(N)n2)c(F)c1F", "inhibition": "-1.03% (inactive)"}
{"smiles": "COc1ccc(C(C(=O)NC(C)(C)C)N(C(=O)Cn2nnc3ccccc32)c2ccc(C(C)=O)cc2)cc1O", "note": "(stereo unspecified)", "inhibition": "21.7% (inactive)"}
{"smiles": "CC(=O)NC(C(=O)NCC(N)=O)C(C)C", "note": "(stereo unspecified)", "inhibition": "3.21% (inactive)"}
{"smiles": "COc1ccc(C(=O)OCC(=O)c2ccc(C)c(S(=O)(=O)N3CCOCC3)c2)cc1OC", "inhibition": "-12.5% (inactive)"}
{"smiles": "CC(=O)Nc1ccc(NC(=O)CSc2nnnn2C2CCCCC2)cc1", "inhibition": "-5.32% (inactive)"}
{"smiles": "CCCc1ccc(-c2c(C)sc(NC(=O)c3ccnn3C)c2C#N)cc1", "inhibition": "13% (inactive)"}
{"smiles": "O=S1(=O)CC(N2CCN(CCO)CC2)CN1Cc1cn(Cc2ccc(Cl)cc2)nn1", "note": "(stereo unspecified)", "inhibition": "-2.07% (inactive)"}
{"smiles": "CCN(C[C@H]1N[C@@](CC)(C(=O)OC)[C@H]2C(=O)N(Cc3ccccc3)C(=O)[C@@H]12)S(=O)(=O)c1ccc(C(F)(F)F)cc1", "inhibition": "29.7% (active)"}
{"smiles": "Cc1ccnc(NS(=O)(=O)c2ccc(NC(=O)c3oc4ccc(F)cc4c3C)cc2)n1", "inhibition": "-2.26% (inactive)"}
{"smiles": "CCN(CC)C(=O)C1=C(C)N(Cc2ccc(C(C)(C)C)cc2)C(=O)C(CC(=O)NCc2cccc3ccccc23)C1", "note": "(stereo unspecified)", "inhibition": "31.8% (active)"}
{"smiles": "CCCc1ccc(OCC(O)CN2CCN(CCO)CC2)cc1", "note": "(stereo unspecified)", "inhibition": "-10.8% (inactive)"}
{"smiles": "CCN(CC(=O)NCc1cccs1)c1nnnn1-c1ccccc1", "inhibition": "-6.07% (inactive)"}
{"smiles": "[2H]C(CCOS(N)(=O)=O)c1ccccc1", "note": "(stereo unspecified)", "inhibition": "-9.88% (inactive)"}
{"smiles": "O=C(Nc1ccc(F)cc1)C(=O)c1cn(CC(=O)N2CCOCC2)c2ccccc12", "inhibition": "-0.24% (inactive)"}
{"smiles": "CCC(C)(C)NC(=O)C(c1ccc(O)cc1)N(Cc1ccco1)C(=O)CCC(=O)Nc1ccccn1", "note": "(stereo unspecified)", "inhibition": "0.91% (inactive)"}
{"smiles": "CCCCNC(=O)C1CCC(=O)N1CCc1ccccc1", "note": "(stereo unspecified)", "inhibition": "0.15% (inactive)"}
{"smiles": "Cc1ccc(C23CC4CC(CC(C(=O)NCC(=O)O)(C4)C2)C3)cc1", "inhibition": "12.6% (inactive)"}
{"smiles": "O=C(Cn1cnc2c(OCc3ccccc3)ncnc21)NCc1nc2ccccc2[nH]1", "inhibition": "-9.89% (inactive)"}
{"smiles": "Cc1cccc(OCC(=O)Nc2ccc(C(=O)O)cc2NC(=O)COc2cccc(C)c2)c1", "inhibition": "16.7% (inactive)"}
{"smiles": "COc1ccc(C(=O)COC(=O)c2ccc([N+](=O)[O-])s2)cc1OC", "inhibition": "34.1% (active)"}
{"smiles": "O=C(O)CCN1C(=O)CC2(CCCCC2)C1=O", "inhibition": "2.77% (inactive)"}
{"smiles": "Cn1cccc1C(=O)NC(=O)COC(=O)Cc1coc2ccc3ccccc3c12", "inhibition": "5.02% (inactive)"}
{"smiles": "O=C(c1ccc(N2CCCC2=O)cc1)N1CCN(c2ccc(C(F)(F)F)cc2[N+](=O)[O-])CC1", "inhibition": "3.99% (inactive)"}
{"smiles": "COc1ccc2c(c1)C(C)=CC(C)(C)N2C(=O)Nc1ccccc1", "inhibition": "51.4% (active)"}
{"smiles": "COc1ccc2c(c1)[C@@]13CCCCC1[C@@H](C2)NCC3", "note": "(stereo partly specified)", "inhibition": "-1.34% (inactive)"}
{"smiles": "O=C(Nc1cc(S(=O)(=O)N2CCOCC2)ccc1N1CCOCC1)c1c(F)cccc1Cl", "inhibition": "8.3% (inactive)"}
{"smiles": "CCN(CC(=O)Nc1c(F)cccc1F)C(=O)c1ccc(-c2ccccc2)cc1", "inhibition": "-7.05% (inactive)"}
{"smiles": "CC(=O)N1CCN(c2ccc(NCc3ccc(C(C)C)cc3)cc2)CC1", "inhibition": "34.2% (active)"}
{"smiles": "Cc1cccc(N(C(=O)c2sc(C)nc2C)C(C(=O)NCC2CCCO2)c2ccccc2)c1", "note": "(stereo unspecified)", "inhibition": "-8.32% (inactive)"}
{"smiles": "NNC(=O)c1cccc(COCC(F)(F)C(F)F)c1", "inhibition": "-1.18% (inactive)"}
{"smiles": "CC1(C)CN(CCc2ccccc2)C(=O)[C@H]1CC(=O)Nc1ccc(Br)cc1", "inhibition": "21.8% (inactive)"}
{"smiles": "CCN(CC)P(=O)(Oc1cccc(C)c1)N(CC)CC", "inhibition": "32.4% (active)"}
{"smiles": "CN1OC[C@@H]2CN(C(=O)c3cccnc3)[C@H](c3ccc(N4CCCCC4)cc3)C[C@@H]21", "inhibition": "-0.01% (inactive)"}
{"smiles": "NS(=O)(=O)c1ccc(CCNC(=O)c2ccc(Cl)cc2[N+](=O)[O-])cc1", "inhibition": "2.43% (inactive)"}
{"smiles": "Cn1cc(CN2CCC(C(O)CCc3ccccc3)CC2)c(-c2ccccc2F)n1", "note": "(stereo unspecified)", "inhibition": "-4.04% (inactive)"}
{"smiles": "O=C(C(=O)N1CCC(CNS(=O)(=O)Cc2ccccc2)CC1)c1cc2ccccc2o1", "inhibition": "-0.44% (inactive)"}
{"smiles": "O=C(CSc1nnc2c(n1)[nH]c1ccccc12)NC1CCCCC1", "inhibition": "-13% (inactive)"}
{"smiles": "CCOC(=O)[C@]12CCC=C1N(Cc1ccco1)C(=O)[C@H](CC(=O)NCc1cccc(C(F)(F)F)c1)C2", "inhibition": "15.5% (inactive)"}
{"smiles": "CCCCC(O)(CCCC)C(=O)NN(C(=O)CCl)c1ccccc1", "inhibition": "8.68% (inactive)"}
{"smiles": "CCOC(=O)N1CCC(c2cc(=O)n(-c3ccccc3)[nH]2)CC1", "inhibition": "71.1% (active)"}
{"smiles": "Cc1nn(CCCC(=O)NCc2ccccc2Cl)c(=O)c2nccn12", "inhibition": "3.6% (inactive)"}
{"smiles": "CC(=O)OCc1cc(=O)n(C)c(=O)n1C", "inhibition": "-3.25% (inactive)"}
{"smiles": "O=C(N[C@@H]1C/C=C\\C[C@@H](CC(=O)N(CCO)Cc2ccccc2)C(=O)N[C@H](Cc2ccccc2)COC1=O)OCC1c2ccccc2-c2ccccc21", "inhibition": "0.7% (inactive)"}
{"smiles": "Cc1cc(F)ccc1S(=O)(=O)Nc1ncnc2scc(-c3ccc(F)cc3)c12", "inhibition": "-9.09% (inactive)"}
{"smiles": "CC(C)NC(=O)C1(C)CCCCN1Cc1cccc(C(F)(F)F)c1", "note": "(stereo unspecified)", "inhibition": "0.49% (inactive)"}
{"smiles": "CCOc1ccc(C(=O)Nc2ccc(S(=O)(=O)NCC3CCCO3)cc2)cc1OCC", "note": "(stereo unspecified)", "inhibition": "35% (active)"}
{"smiles": "Cc1ccc(C(C(=O)NC2CCCC2)N(Cc2ccco2)C(=O)CCC(=O)Nc2ccccn2)cc1", "note": "(stereo unspecified)", "inhibition": "3.43% (inactive)"}
